# Compounds with a hit are over-represented: about 21% of the library has one in this group of screens.
# ELG1 DNA repair: qHTS screen for small molecules that inhibit ELG1-dependent DNA repair in human embryonic kidney (HEK293T) cells expressing luciferase-tagged ELG1. HEK293T ELG1-luciferase reporter, luminescence, 16 h; DNA damage induced by 5-fluorouridine. Potency, µM (top dose mostly 46.1 µM), for inactives: at the highest dose activity change, negative = inhibition, most hits filed as inhibitors. 2.3% of 330,000 active. AID 504467, 2011; note: potency is the fitted concentration of half-maximal effect; nearly all actives have a fitted effect of over 55% in size
#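 HEK293T cells expressing luciferase-tagged ELG1 (2,000/well) received 5-Fluorouridine plus compound or DMSO for 16 hr at 37 °C. Luciferase was read by ONE-Glo luminescence after 30 min at room temperature.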
# IL1B secr inh: qHTS for Inhibitors of Inflammasome Signaling: IL-1-beta AlphaLISA Primary Screen; THP-1 LPS/ATP IL-1B secretion, AlphaLISA, 16 h; stronger effect = lower value; activity change, % at 57.5 µM; 4.7% of 360,000 active; AID 743279, 2014; in the data active = activity change below about -50%; inconclusive = mostly about -30% to -49%
#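 THP-1 cells pretreated 1 hr with compounds (up to 57.5 uM final), then stimulated with LPS (250 ng/mL final) plus ATP (1.25 mM final); secreted IL-1B measured by AlphaLISA after 16 hr, decreased signal indicating inhibition.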
# DT40 TDP1 CPT: qHTS for Inhibitors of human tyrosyl-DNA phosphodiesterase 1 (TDP1): qHTS in cells in presence of CPT; chicken DT40 Tdp1-/-;hTDP1 cells + 20 nM CPT, ATP luminescence, 48 h; Potency, µM (series often up to 46.2 µM), for inactives: at the highest dose activity change, negative = growth inhibition, most hits filed as inhibitors; 12% of 420,000 active; AID 686979, 2013; note: potency is the fitted concentration of half-maximal effect; nearly all actives have a fitted effect of over 55% in size
#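 Cell growth measured by CellTiter-Glo luminescence after a minimum 48 h, 37 C compound exposure with 20 nM CPT in Tdp1-knockout DT40 cells stably expressing hTDP1, seeded 400/well; qHTS titration format.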
# RORgamma inh: qHTS for inhibitors of ROR gamma transcriptional activity; Nuclear receptor ROR-gamma (Mus musculus), P51450; Drosophila S2 Gal4-RORgamma UAS-luciferase reporter, 20 h; Potency, µM (doses to about 53.6 µM), without a hit: top-dose activity change, negative = inhibition, most hits filed as inhibitors; 5.4% of 310,000 active; AID 2551, 2010; note: potency is the fitted concentration of half-maximal effect; nearly all actives have a fitted effect of over 60% in size
# Target sequence (P51450 whole entry, looked up, the tested form may be a part): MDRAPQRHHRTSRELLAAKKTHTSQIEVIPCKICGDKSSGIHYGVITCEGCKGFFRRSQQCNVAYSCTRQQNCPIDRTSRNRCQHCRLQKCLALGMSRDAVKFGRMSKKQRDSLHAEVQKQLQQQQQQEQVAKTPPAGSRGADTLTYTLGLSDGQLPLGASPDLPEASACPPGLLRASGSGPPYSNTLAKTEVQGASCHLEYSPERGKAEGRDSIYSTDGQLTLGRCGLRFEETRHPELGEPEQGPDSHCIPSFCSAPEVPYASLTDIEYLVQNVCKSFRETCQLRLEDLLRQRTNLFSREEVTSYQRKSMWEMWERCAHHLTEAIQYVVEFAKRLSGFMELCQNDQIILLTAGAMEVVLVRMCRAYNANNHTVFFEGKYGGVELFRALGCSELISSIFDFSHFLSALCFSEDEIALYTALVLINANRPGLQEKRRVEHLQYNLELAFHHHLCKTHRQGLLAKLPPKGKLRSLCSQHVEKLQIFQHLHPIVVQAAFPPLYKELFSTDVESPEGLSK
#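 A Gal4/UAS one-hybrid system in insect cells: metallothionein-promoter Gal4–ROR gamma fusion plus Photinus luciferase reporter. Copper sulfate 700 uM final, 20 hr ambient incubation, luminescent detection after 10 min with reagent.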
# DT40 TDP1 no CPT: qHTS for Inhibitors of human tyrosyl-DNA phosphodiesterase 1 (TDP1): qHTS in cells in absence of CPT; AID 686978, 2013; Potency, µM (series often up to 46.2 µM), for the others: at the highest dose activity change, negative = growth inhibition, most hits filed as inhibitors; 15% of 420,000 active; DT40 Tdp1-/- hTDP1 cells, no CPT, ATP luminescence, 48 h; note: potency is the fitted concentration of half-maximal effect; nearly all actives have a fitted effect of over 55% in size
#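 A cellular qHTS used chicken DT40 cells lacking endogenous Tdp1 but carrying stably transfected human TDP1. Compounds were applied without camptothecin, and cell growth kinetics were judged by ATP-dependent luminescence after ≥48 hr.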
# VP16 counter: VP16 counterscreen qHTS for inhibitors of ROR gamma transcriptional activity | Drosophila S2 Gal4-VP16 UAS-luciferase, luminescence, 20 h | Potency, µM (series often up to 53.6 µM), for the others: at the highest dose activity, negative = inhibition, usual class: inhibitors | 3.5% of 310,000 active;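 note: Gal4-VP16 expression switched on by copper sulfate through the metallothionein promoter; potency is the fitted concentration of half-maximal effect; nearly all actives have a fitted effect of over 50% in size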
# * = called active by the depositor; i = inactive; ? = inconclusive; . = not tested or not shown; [ ] = remark or other dose. Unless noted, calls come from the whole dose curve; as a rule, active = well fitted curve in the direction sought with a large enough effect; inconclusive = small, poorly fitted or top-dose-only effect, or another doubt; inactive = no such curve, though single readings can be large; an effect the other way counts as inactive or inconclusive. % is set by controls: 0 for no effect and ±100 for the full control effect.
SMILES,ELG1 DNA repair,IL1B secr inh,DT40 TDP1 CPT,RORgamma inh,DT40 TDP1 no CPT,VP16 counter
CCN(CC)CCn1c(O)c(N=O)c2ccccc21,-3.4%,11.2,-4.8%,-1.5%[10 µM],-16.4%,2.0%
COc1ccc(NC(=O)N(C)C[C@H]2Oc3ccc(NS(=O)(=O)c4ccccc4)cc3C(=O)N([C@H](C)CO)C[C@@H]2C)cc1,.,6.0,-10.9%,.,-2.0%,.
CN1CCN(NC(=O)c2c(-c3ccccc3)sc3ccccc23)CC1,?,-4.5,-0.1%,.,-7.5%,.
COc1cc(C(=O)Nc2cccnc2)cc(OC)c1OC,-1.8%,11.9,-4.4%,-1.4%[1.91 µM],18.7%,17.5%
CNC(=O)C1CCN(Cc2cc3ccccc3n2Cc2cccc(C)c2)CC1,.,.,18.4µM*,.,16.4µM*,.
O=C(Nc1cccc(S(=O)(=O)Nc2ccccc2Cl)c1)c1ccc(Cl)nc1,?,6.6,11.6µM*,?,14.6µM*,6.31µM*
CCOc1ccc(CCNC(=O)c2cc3sccc3n2C)cc1OCC,?,-5.8,16.4µM*,0.2%,10.3µM*,1.5%
O=C(Nc1ccc(S(=O)(=O)Nc2ccccc2F)cc1)N1CCCCC1,-1.6%,i,?,?,-17.7%,3.4%
COc1cc2c(cc1OCc1ccccc1)/C(=C/C(=O)OCc1ccccc1)OC2,.,-25.1,-16.7%,.,-8.4%,.
O=C1C=C(c2ccc3c(c2)OCO3)C[C@@H](c2ccc3c(c2)OCO3)C1,0.1%,10.6,-8.8%,.,-23.1%,.
Cc1nn(C)c(C)c1S(=O)(=O)N(CC(=O)NCCN1CCOCC1)c1ccc(C(C)C)cc1,-3.7%,1.3,-1.5%,26.5%,-1.9%,-1.4%
C[N+]1(CC(=O)c2ccc3c(c2)CCCC3)CCOCC1,.,.,6.0%,.,-19.8%,.
Nn1c(COc2cccc(Cl)c2)nc2ccccc2c1=O,?,-10.2,4.1%,?,-12.5%,7.8%
CCC(C)(C)C1CCC2(CC1)NC(=O)N(CC(=O)NCCc1c[nH]c3ccccc13)C2=O (stereo unspecified),-16.7%,-21.4,16.4µM*,.,16.4µM*,.
CC(C)N(Cc1nccn1C)C(=O)c1cc(COc2ccc(F)cc2Cl)on1,-0.6%,-1.7,14.6µM*,-7.9%,?,4.6%
C#CCN(C[C@H]1[C@H](OC(=O)NCc2ccccc2)[C@H](OC(=O)NCc2ccccc2)C[C@H]2C(=O)N(c3ccccc3)C(=O)[C@@H]12)S(=O)(=O)c1ccc(C)cc1,.,-21.0,-23.2%,.,-14.6%,.
COc1ccc2ccccc2c1CNCCN1CCOCC1,-2.1%,3.6,-20.6%,.,-2.4%,.
CSc1nnc2c3c4c(sc3nc(-n3nc(C)cc3C)n12)COC(C)(C)C4,13µM*,4.6,?,-8.8%,29.1µM*,-2.1%
CCCCn1c(N)c(N(CCC(C)C)C(=O)C2CCCC2)c(=O)[nH]c1=O,2.7%,2.3,6.0%,.,?,.
N#CC1(Nc2ccc(S(N)(=O)=O)cc2)CCCC1,.,1.8,?,.,?,.
FC(F)(F)c1nc(-c2cccnc2)ncc1-c1nnnn1-c1ccccc1,?,-11.5,?,31.3%,16.4µM*,-7.4%
Cc1ccc(/C=N/Nc2ccc3ccccc3n2)o1,?,-107.3*,2.31µM*,12.6µM*,4.11µM*,17.8µM*
O=C(NC(=S)Nc1ccccc1)C1CCCCC1,2.4%,-6.4,7.9%,2.82µM*,9.4%,3.98µM*
CC(C)C(=O)NNC(=O)c1ccccn1,9.5%,0.0,?,?,?,-6.6%
